This is part of a sample that, as a whole, favours compounds with a hit. Of some 83,000 tested, about 20% had one in any assay.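 Growth was measured after 48 h exposure to one concentration of compound in 96-well plates. Values under 10 count as active.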 Values without a mark were called inactive. The source made the active and inactive calls.

Test systems include T-47D breast; BT-549 breast; SW-620 colon; MCF7 breast; HCT-116 colon; HCC-2998 colon; KM12 colon; MDA-MB-435 melanoma.
What all share (assay): NCI-60 one-dose screen, 48 h (100 = growth as untreated, 0 = no growth, -100 = all killed)
Common to all, as to conditions: 10 µM

As for `Cc1cn(-c2cc(F)cc(NC(=O)c3ccc(C)c(Nc4nccc(-c5cccnc5)n4)c3)c2)cn1`, the growth in the test on T-47D breast was 3.22% (active); with BT-549 breast, -27.3% (active); in the test on SW-620 colon it was 40.5%; in the test with MCF7 breast it was 16.8%; in the test on HCT-116 colon it was 6.97% (active); in the test with HCC-2998 colon it was 101%. Besides, the growth in the test with KM12 colon was 15.6%.

Turning to `COC1OC(COS(=O)OC)C(O)C(O)C1OS(=O)OC` (stereo not drawn), the growth was 110% in the test on T-47D breast; 105% in the test on MDA-MB-435 melanoma; 103% with SW-620 colon; 88.4% in the test on MCF7 breast; 105% in the test on HCT-116 colon; 97.7% in the test with HCC-2998 colon. Further, in the test on KM12 colon, the growth was 98.5%.

For the compound `CC(=O)Nc1ccc(S(=O)(=O)N/N=C(\C)c2ccc(C)cc2C)cc1`, the growth with T-47D breast is 106%; in the test on BT-549 breast, 111%; with SW-620 colon, 101%; in the test on MCF7 breast it was 88.2%; in the test on HCT-116 colon, 102%; with KM12 colon, 110%.

Take `C#CC(C)(O)[C@@H]1C[C@H](CC(=O)O)C1(C)C` (stereo partly drawn): the growth in the test with T-47D breast is 120%; with BT-549 breast it was 104%; in the test on SW-620 colon it was 109%; in the test with MCF7 breast, 94%; in the test on HCT-116 colon, 106%; with KM12 colon, 108%.

As to `COc1cc(C(=O)/C=C/c2c[nH]c3ccccc23)cc(OC)c1OC`, the growth in the test with T-47D breast was 63.2%; with MDA-MB-435 melanoma, 7.59% (active); with SW-620 colon, 37.3%; in the test on MCF7 breast, 12.5%; with HCT-116 colon it was 12.2%; in the test on HCC-2998 colon it was 19.6%. In the test on KM12 colon, the growth was 11.5%.

As for `COc1cc(-c2ccc(N=Nc3ccc4c(S(=O)(=O)O)ccc(N)c4c3O)c(OC)c2)ccc1N=Nc1ccc2c(S(=O)(=O)O)ccc(N)c2c1O`, the growth in the test with T-47D breast is 105%; in the test on BT-549 breast, 117%; with SW-620 colon it was 109%; with HCT-116 colon it was 114%; in the test on HCC-2998 colon, 114%; in the test on KM12 colon, 114%.

Take `COc1ccc2c(c1)C(=O)/C(=C/c1ncc([N+](=O)[O-])n1C)O2`: the growth in the test with T-47D breast was 92%; with MDA-MB-435 melanoma it was -63.2% (active); in the test with SW-620 colon it was -41% (active); with MCF7 breast, 5.2% (active); with HCT-116 colon it was -10.7% (active); in the test with HCC-2998 colon, -64.1% (active). Moreover, the growth in the test on KM12 colon was -36.3% (active).

`N#CCc1csc(Cc2ccccc2)n1`: the growth is 103% in the test on T-47D breast; 111% in the test on MDA-MB-435 melanoma; 103% in the test on SW-620 colon; 90.1% with MCF7 breast; 106% in the test with HCT-116 colon; 104% in the test on HCC-2998 colon. Also, the growth with KM12 colon is 101%.

For `CC(C)[N+]1(C)C2CC[C@@H]1CC(OC(=O)C(CO)c1ccccc1)C2` (stereo partly drawn), the growth in the test on T-47D breast was 96.6%; in the test on MDA-MB-435 melanoma, 104%; in the test on SW-620 colon, 101%; in the test on MCF7 breast, 111%; with HCT-116 colon, 107%; with HCC-2998 colon it was 103%. Besides, the growth with KM12 colon was 115%.

Regarding `NC(N)=N/N=C(\c1ccccc1)C(O)c1ccccc1` (stereo not drawn), the growth in the test with T-47D breast was 89.9%; in the test with BT-549 breast, 103%; in the test with MDA-MB-435 melanoma it was 107%; in the test with MCF7 breast, 94.9%; in the test on HCT-116 colon it was 100%; with HCC-2998 colon, 100%. In the test with KM12 colon, the growth is 105%.

Turning to `Cc1ccc(S(=O)(=O)N(C)CCCCCC(=O)O)cc1`, the growth is 95.7% with T-47D breast; 105% in the test with MDA-MB-435 melanoma; 109% in the test on SW-620 colon; 89.5% with MCF7 breast; 100% in the test on HCT-116 colon; 105% in the test with HCC-2998 colon. For the same compound, in the test on KM12 colon, the growth was 95.3%.

On to `OCC1OC(n2ccc3c(NO)ncnc32)C(O)C1O` (stereo not drawn), for which the growth with T-47D breast is -18.9% (active); in the test on MDA-MB-435 melanoma, -54.5% (active); in the test on SW-620 colon, -3.1% (active); in the test on MCF7 breast, -0.414% (active); in the test on HCT-116 colon, -33.1% (active); with HCC-2998 colon, -38.7% (active). For the same compound, the growth in the test on KM12 colon was -26.6% (active).

As to `Cc1nn(-c2ccccc2)c2nc(Cl)c(C=O)c(-c3ccccc3)c12`, the growth in the test with T-47D breast is 83.5%; in the test on BT-549 breast, 86%; in the test with SW-620 colon, 72.1%; in the test on MCF7 breast, 90.6%; in the test on HCT-116 colon it was 4.57% (active); in the test with HCC-2998 colon, 77.5%. Further, the growth with KM12 colon was 78.3%.

`COc1ccc(-c2nc(-c3nc4ccc(C)cc4[nH]3)cc3c2[nH]c2ccccc23)cc1`: the growth with T-47D breast was 32.7%; with MDA-MB-435 melanoma it was 46%; with SW-620 colon, 81.4%; with MCF7 breast it was 36.1%; in the test with HCT-116 colon, 19.3%; in the test with HCC-2998 colon, 48.9%. Also, the growth with KM12 colon is 21%.

As for `O=C1c2ccccc2C(=O)c2c1ccc(C(Br)Br)c2Cl`, the growth in the test with T-47D breast was 22.7%; in the test with MDA-MB-435 melanoma, 60%; with SW-620 colon, -23.4% (active); with MCF7 breast it was 2.06% (active); in the test on HCT-116 colon it was -62.7% (active); in the test with HCC-2998 colon, 87.4%. Moreover, in the test on KM12 colon, the growth was 47.5%.

On to `Cc1ccc(C(SCC(N)C(=O)O)(c2ccc(C)cc2)c2ccc(C)cc2)cc1` (stereo not drawn), for which the growth in the test with T-47D breast was 27.2%; in the test on MDA-MB-435 melanoma it was -59.8% (active); with SW-620 colon, 20.5%; in the test with MCF7 breast it was 9.12% (active); with HCT-116 colon, -25.5% (active); in the test with HCC-2998 colon, 1.38% (active). In the test with KM12 colon, the growth was 0.314% (active).

Turning to `CCn1cc(CNc2ccc(C(=O)Nc3ccc4ccccc4c3)cc2)c(C)n1`, the growth is 6.54% (active) in the test with T-47D breast; 25.6% in the test with MDA-MB-435 melanoma; 87.6% in the test on SW-620 colon; 49% in the test on MCF7 breast; 40.5% in the test with HCT-116 colon; 81.5% in the test with HCC-2998 colon. In addition, the growth with KM12 colon was 55.5%.

For `O=C1c2ccccc2C(=O)c2c1ccc(C(Br)Br)c2[N+](=O)[O-]`, the growth in the test with T-47D breast is -36.2% (active); in the test on MDA-MB-435 melanoma, 81.5%; in the test with SW-620 colon, -23.6% (active); with MCF7 breast, -40% (active); in the test with HCT-116 colon it was -63.9% (active); in the test on HCC-2998 colon, 82%. Also, the growth with KM12 colon was 49.9%.

For the origin of these results see PubChem BioAssay (NCI).
